From ChEMBL document CHEMBL3988442, “University of Dundee, Small-Polar-MMV Screening Library” (2021)

The molecules below were run against T1, Tyrosyl-tRNA synthetase, putative (Trypanosoma cruzi (strain CL Brener)) (UniProt Q4DSP6) (assay: Trypanosoma cruzi tyrosyl tRNA synthetase (TcYRS) _High Tyrosine SOP). Settings: 30 µM.
T1 sequence (whole entry): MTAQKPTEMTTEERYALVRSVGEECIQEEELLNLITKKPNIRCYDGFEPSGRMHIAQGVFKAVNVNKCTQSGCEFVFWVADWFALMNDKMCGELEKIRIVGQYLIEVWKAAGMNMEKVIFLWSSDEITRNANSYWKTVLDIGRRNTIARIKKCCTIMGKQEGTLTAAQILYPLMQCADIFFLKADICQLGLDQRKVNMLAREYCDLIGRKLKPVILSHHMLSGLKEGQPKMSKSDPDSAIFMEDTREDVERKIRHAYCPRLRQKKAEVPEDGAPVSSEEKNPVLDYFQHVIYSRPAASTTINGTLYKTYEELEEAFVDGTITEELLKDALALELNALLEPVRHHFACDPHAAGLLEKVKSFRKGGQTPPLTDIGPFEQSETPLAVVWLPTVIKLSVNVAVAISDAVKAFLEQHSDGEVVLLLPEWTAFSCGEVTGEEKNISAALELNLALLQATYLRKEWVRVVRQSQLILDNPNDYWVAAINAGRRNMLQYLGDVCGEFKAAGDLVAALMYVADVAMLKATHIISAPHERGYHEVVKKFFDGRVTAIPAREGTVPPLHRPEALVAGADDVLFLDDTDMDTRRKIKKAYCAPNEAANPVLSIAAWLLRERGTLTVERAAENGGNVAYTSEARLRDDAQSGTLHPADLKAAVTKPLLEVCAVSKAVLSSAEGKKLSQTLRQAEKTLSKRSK
Assay type: functional
Parameters: scale not given: in the data most compounds retested in dose-response had high values
`COCCn1ccc(NC(=O)Nc2cccnc2)n1` was tested, and the Percent Effect was 3.19%.
`CCN(C(=O)CCCOc1ccccc1F)c1ccncc1` showed a Percent Effect of 5.32%.
`O=C(NC1CC1)[C@@H]1CCO[C@@H]2CCN(C3CCOCC3)C[C@@H]21` gave a Percent Effect of 1.07%.
For `Cc1nc(C)n(CC2CCCN(c3ncnc4sccc34)C2)n1` (stereo not given), the Percent Effect was 6.4%.
Molecule `Cc1nn(C)c(Cl)c1C1CCCN1C(=O)c1cc(Cl)c[nH]1` (stereo not given) has a Percent Effect of 7.39%.
Work on `COc1c(C2CCCN2Cc2csc(C(C)C)n2)c(C)nn1C` (stereo not given) yielded a Percent Effect of 1.94%.
Molecule `CNc1cncc(C2CCCN2Cc2ccccn2)n1` (stereo not given) has a Percent Effect of 9.68%.
Molecule `CC(=O)Nc1nc(C(=O)N2CCCC2Cn2cc(C)cn2)cs1` (stereo not given) has a Percent Effect of 2.86%.
`O=C(NCCN1CCCCCC1=O)c1ccn(-c2ccc(F)cc2)n1` was tested, and the Percent Effect was 4.43%.
Work on `O=C(NCCCn1cccn1)N1CCCC1c1ccncc1` (stereo not given) yielded a Percent Effect of 0.546%.
Work on `CC(C)c1nnc(NC(=O)NCc2ccnc(N(C)C)c2)s1` yielded a Percent Effect of 1.04%.
`CC(NC(=O)N(C)Cc1ccc(Cl)s1)c1ccccn1` (stereo not given) gave a Percent Effect of 3.12%.
`CCc1nnc2n1CCN(C(=O)c1cnc3ccccc3n1)C2` showed a Percent Effect of 5.26%.
With `O=C(c1ccccc1N1CCOCC1)N1CCCC(n2cccn2)C1` (stereo not given) the Percent Effect was 5.42%.
Molecule `CSc1ccc(NC(=O)Nc2ccc3c(c2)N(S(C)(=O)=O)CC3)cc1` has a Percent Effect of -6.35%.
With `OCC1CCCN1c1cc(NCCc2c[nH]c3ccccc23)ncn1` (stereo not given) the Percent Effect was 1.07%.
For `CC1CCN(C(CNC(=O)CCn2cccn2)c2cccs2)CC1` (stereo not given), the Percent Effect was 6.01%.
`CSCC[C@H](N)C(=O)NCc1cc2n(n1)CCCN(C(=O)C1CCC1)C2` gave a Percent Effect of 0%.
`COC(=O)c1ccc(N2CCN(C(=O)c3ccncc3)C(C)C2)cc1` (stereo not given) was tested, and the Percent Effect was 8.37%.
`Cc1cccnc1NCCNC(=O)[C@H]1CNC[C@@H](C(=O)N2CCCC2)C1` gave a Percent Effect of 5.21%.
For `Cc1ccccc1CNC(=O)Cc1c(C)nc2cc(=O)[nH]n2c1C`, the Percent Effect was 9.31%.
`CC(Cn1ccnc1)NC(=O)C1(c2ccc(F)cc2)CC1` (stereo not given) was tested, and the Percent Effect was 1.48%.
`O=C1NC(c2ccccc2)=N[C@@]12CC[C@@H]1CN(Cc3ccco3)C[C@@H]12` showed a Percent Effect of 2.08%.
With `Cc1nc(CO[C@@H]2CN(Cc3cnn(C)c3)[C@@H]3COC[C@@H]32)cs1` the Percent Effect was 3.12%.
`COCC(=O)N1CCC[C@]2(C(=O)N(C)C)CN(c3ccccn3)C[C@@H]2C1` showed a Percent Effect of 6.25%.
With `O=C(c1ccc(Br)o1)N1CCCC(n2cncn2)C1` (stereo not given) the Percent Effect was 0%.
With `CCCOc1ccc(NC(=O)NCCC(=O)N(C)C)cc1Cl` the Percent Effect was 4.3%.
With `COCCNC(=O)C1(c2ccccc2C)CCOCC1` the Percent Effect was 0.493%.
With `O=C(CN1CCN(CC(O)C2CC2)CC1)NCc1ccc(F)cc1` (stereo not given) the Percent Effect was 8.47%.
With `Cc1cnn(CCNCc2nc(COc3ccc(F)cc3)no2)c1` the Percent Effect was 4.41%.
For `CN(C)C(=O)Cc1nc(CN2CCn3c(nnc3C3CC3)C2)cs1`, the Percent Effect was 5.94%.
`CC(C)c1ncc2c(n1)CN(Cc1nc(-c3cccs3)no1)CC2` was tested, and the Percent Effect was 13.9%.
Work on `Cc1n[nH]cc1CNc1ccc2c(c1)N(C(=O)OC(C)(C)C)CCC2` yielded a Percent Effect of 4.3%.
With `CCn1cc(N2Cc3nc(N)ncc3C2=O)cn1` the Percent Effect was 7.41%.
With `Cc1cccc(-c2ccc(C(=O)NCC(C)(C)C(N)=O)c(=O)[nH]2)c1` the Percent Effect was -0.493%.
In the case of `CN(C)C(=O)CN1CCCC2(CCN(c3ccsc3)C2=O)C1` (stereo not given), the Percent Effect is reported as -1.06%.
`Cc1nc(N2CCCC2)ncc1-c1cc(O)nc(N2CCCC2)n1` was tested, and the Percent Effect was 2.12%.
Work on `O=C(c1ccc(C2CCCO2)s1)N1CCS(=O)(=O)CC1` (stereo not given) yielded a Percent Effect of 4.76%.
Molecule `OC(CN1CCN(Cc2nnc(C3CC3)o2)CC1)c1ccccc1` (stereo not given) has a Percent Effect of 2.46%.
`CC(=O)c1cc(CC(=O)NCc2ccc(CN(C)C)cc2)cs1` gave a Percent Effect of 2.65%.
